Test results reported in PubChem BioAssay AID720650 (Broad Institute, 2013).
Values without a mark were called inactive. Activity calls are given as the source filed them. How the calls were made is not given here.

Experiment: C difficile toxins, biochemical counterscreen, UDPG substrate absence, confirmatory dose response (AID 720650)
Conditions: series mostly up to 19.5 µM

| Compound | AC50 |
| --- | --- |
| COC(=O)C[C@@H]1CC[C@@H]2[C@H](COC[C@H](O)CN2C(=O)Nc2ccccc2OC)O1 | inactive |
| CCn1c(=S)[nH]c2c(=O)n(C)c(=O)n(C)c21 | 13.2 µM (active) |
| O=C(OCn1nnc2ccccc2c1=O)c1cc2ccccc2o1 | inactive |
| COc1cc(/C=N/n2c(-c3ccccc3)n[nH]c2=S)ccc1O | inactive |
| CC(=O)N1CC[C@@H]2[C@@H](CO)N(C)c3ccc(-c4ccccc4)cc3[C@@H]21 | 7.4 µM (active) |
| COc1cc(/C=C(\C#N)C(=O)Nc2ccc3c(c2)OCCO3)ccc1O | > 39 µM |
| CNC(=O)C[C@H]1CC[C@@H]2[C@H](COc3ccc(NC(=O)c4ccc(OC)cc4)cc3C(=O)N2C)O1 | > 39 µM |
| Cc1ccc2c(c1)-c1c(cnn1CC(=O)NC(C)CCc1ccco1)CO2 (stereo not drawn) | inactive |
| CC(=O)Nc1ccc(OC(=O)Oc2ccc(NC(C)=O)cc2)cc1 | > 39 µM |
| CC(=O)c1cccc(-c2ccnc3c2CC(C(=O)NCc2ccccc2)O3)c1 (stereo not drawn) | inactive |
| O=C1NC(=O)/C(=C/c2ccc(O)cc2)S1 | 8.69 µM (active) |
| Cc1cc(C(=O)N2CCN(Cc3ccccc3)CC2)ccc1[N+](=O)[O-] | inactive |
| COc1cccc(C(=O)Nc2ccc3c(c2)C(=O)N(C)[C@@H]2CC[C@H](CC(=O)NCCCN4CCOCC4)O[C@@H]2CO3)c1 | inactive |
| CCOc1cc(NC(=S)NCC2CCCO2)c(OCC)cc1NC(=O)c1ccc(F)cc1 (stereo not drawn) | inactive |
| COC(=O)C[C@H]1CC[C@@H]2[C@@H](COc3ccc(NC(=O)c4cccc(OC)c4)cc3C(=O)N2C)O1 | inactive |
| CCNC(=O)C[C@H]1CC[C@@H]2[C@@H](COc3ccc(NC(=O)c4ccc5c(c4)OCO5)cc3C(=O)N2C)O1 | > 39 µM |
| O=C(Nc1ccc(N2CCOCC2)c(Cl)c1)c1ccc(Cl)cc1 | 12.3 µM (active) |
| CC(C)OC(=O)c1cccc(C(=O)O)n1 | inactive |
| Cc1cc(C)nc(SCC(=O)c2ccc(O)c(O)c2)n1 | inactive |
| O=C(Nc1ccc(O)cc1)/C(=C/c1ccco1)NC(=O)c1ccccc1 | 14.7 µM (active) |
| COc1cc(OC)cc(C(=O)NNC(=O)CN2C(=O)NC(C)(c3ccc(C)cc3)C2=O)c1 (stereo not drawn) | inactive |
| Cc1cc(N/N=C/c2ccncc2)nc2ccccc12 | inactive |

| Compound | AC50 |
| --- | --- |
| COc1ccc(CC(=O)C2C(=O)N(C)c3ccccc32)cc1OC (stereo not drawn) | inactive |
| O=C(c1ccc2c(c1)N(Cc1ccccc1)C(=O)c1ccccc1S2)N1CCCC1 | 16.2 µM (active) |
| COc1ccc2cc3c(nc2c1)OCC3 | inactive |
| O=C1Nc2ccccc2C1c1ncc(C(F)(F)F)cc1Cl (stereo not drawn) | inactive |
| COc1cc(/C=N/Nc2ccccn2)ccc1O | > 39 µM |
| COc1ccccc1/C=N/NC(=O)CC(=O)NCc1ccccc1 | > 39 µM |
| COc1ccc(C2=NS(=O)(=O)N(C)C(C(=O)N3CCOCC3)=C2)cc1 | inactive |
| CCc1ccc(NC(=O)C2=CC(c3ccc(OC)cc3)=NS(=O)(=O)N2C)cc1 | inactive |
| COc1ccc(S(=O)(=O)Nc2ccc3oc(C)c(C(=O)O)c3c2)cc1 | > 39 µM |
| CNC(=O)N(O)C1N(/N=C/c2cccs2)C(=S)SC1(C)C (stereo not drawn) | > 39 µM |
| COc1cc(/C=C/C(=O)OCC(=O)Nc2ccc(S(N)(=O)=O)cc2)ccc1O | inactive |
| O=C(O)c1ccccc1C(=O)c1ccc2c(c1)N(Cc1cccc(F)c1)C(=O)CO2 | 19 µM (active) |
| COC(=O)C1=C(c2ccc(F)cc2OCc2ccccc2)C[C@@H]2CC[C@H]1N2C(=O)N1CCCC1 | inactive |
| OCC[C@H]1C[C@H](O)[C@@H](O)[C@@]2(Cc3ccccc3CO2)O1 | inactive |
| CCN(CCN(C)C)C(=O)C1CCN(S(=O)(=O)c2c(C)noc2/C=C/c2ccccc2F)CC1 | inactive |
| COc1ccc(CNC(=O)C2CCN(S(=O)(=O)c3c(C)noc3/C=C/N(C)C)CC2)cc1 | inactive |
| O=C(O)c1ccc2c(c1)N(Cc1cccc(F)c1)C(=O)CS2 | inactive |
| CCOc1ccc2c(C)nc(NC3=NC(C)(C)C=C(C)N3)nc2c1 | inactive |
| CCOC(=O)c1ccc(-n2c(CCC(=O)O)ccc2-c2ccc(F)cc2)cc1 | inactive |
| COc1ccc(-c2ccc(OC(=O)NC3CCS(=O)(=O)C3)cc2)cc1 (stereo not drawn) | 12.6 µM (active) |
| COc1ccc(-c2cn3cc(C)ccc3n2)cc1F | > 39 µM |
